We go through five compounds from PubChem BioAssay.

Several values for one entry are separate records, joined by “and”; a condition that tells them apart may be missing. Identical values can stand only once. Inconclusive results are not listed. Activity calls are given as the source filed them.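 Rule for the calls, unless noted: active = binding below the plate cutoff, the plate median minus 3 SD, with a reading above zero; inconclusive = below the plate cutoff but reading exactly zero; inactive = the rest.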

Test [1] is described as follows: yeast TOR pathway RPL19A-GFP modulators, primary screen, cell-based, S. cerevisiae, multiplex flow cytometry (AID 1862; in the data active = percent of DMSO control GFP below about 86%;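 note: lower values mimic rapamycin by blocking the RPL19A rise seen in DMSO cells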). The settings on record: S. cerevisiae RPL19A-GFP strain, flow cytometry fluorescence, 3 h; at 10 µM; stronger effect = lower value. Background: A flow cytometer gives signals particle by particle.
The nature of test [2]: modulators of MEP2-GFP levels in yeast, primary screen, S. cerevisiae, multiplex flow cytometry (AID 1867;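 active = GFP response, as percent of the DMSO control, above the screen-wide mean plus 3 SD, about 139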;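 note: median GFP channel fluorescence of barcode-gated MEP2-GFP cells measured by flow cytometry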). As to conditions: S. cerevisiae MEP2-GFP strain, 3 h, at 10 µM, stronger effect = higher value, 100% means same as DMSO wells.
Test [3] in a line: modulators of CIT2-GFP expression in yeast, primary screen, S. cerevisiae, GFP fusion, multiplex flow cytometry (AID 1870;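 active = percent response above a set limit, the screen-wide mean plus 3 SD, cut at about 130% in these data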;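 note: barcoded CIT2-GFP strain pooled with four other GFP strains with rapamycin as positive control; median GFP fluorescence per well over plate mean of DMSO wells so 100% = DMSO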). As to conditions: 3 h, at 10 µM, stronger effect = higher value.
Test [4] can be described thus: modulators of LAP4-GFP expression in yeast, primary screen, S. cerevisiae, multiplex flow cytometry (AID 1873;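 active = GFP signal, as percent of the solvent control, above the screen mean plus 3 SD, about 149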). As to conditions: 3 h, at 10 µM, stronger effect = higher value.
Test [5] in a line: modulators of AGP1-GFP expression in yeast TOR pathway, primary screen, cell-based, multiplex flow cytometry, S. cerevisiae (AID 1887;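 active = GFP signal above the screen-wide mean plus 3 SD, that is over about 124.5% of the solvent control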;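 note: AGP1-GFP fusion strain of S. cerevisiae within a five-strain barcoded multiplex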). As to conditions: 3 h, at 10 µM, stronger effect = higher value.
The nature of test [6]: inhibitors of CD8+ T cell-vesicle binding, pilot screen, LFA-1/ICAM-1 modulator project, MLPCN validation set, flow cytometry (AID 2523;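 active = response below a set limit, under 55% cells CD8-positive and vesicle-bound, and CD8 cells' 90th-percentile brightness under 279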;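 for vesicle binding response: mean PE anti-B7-1 fluorescence of CD8+ cells relative to row control; 100% = QL9-loaded vesicles with DMSO vehicle in the same plate row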). The settings on record: 2C mouse CD8+ T cells, at 7 µM, stronger effect = lower value; double positive events: measured here: CD8+/vesicle+ event percentage.
In test [7] the target is Integrin beta-1 (Homo sapiens) + Integrin alpha-4 (Homo sapiens) (UniProt P13612+P05556). Kind of test: inhibition of HUTS-21 binding to VLA-4, pilot screen, VLA-4 allosteric modulator project, U937 cells, HUTS-21 mAb, flow cytometry, validation set (AID 2674;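 active = inhibition above 50%, about 3 SD of the validation set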;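 note: antibody binding induced by the VLA-4 ligand LDV present at three times its Kd; 0% = LDV ligand with antibody and no compound and 100% = antibody without LDV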). The settings on record: HUTS-21 LIBS mAb binding, at 6.7 µM, stronger effect = higher value, binding induced by LDV ligand.
Integrin beta-1 (Homo sapiens) + Integrin alpha-4 (Homo sapiens), sequence (P05556 whole entry, looked up): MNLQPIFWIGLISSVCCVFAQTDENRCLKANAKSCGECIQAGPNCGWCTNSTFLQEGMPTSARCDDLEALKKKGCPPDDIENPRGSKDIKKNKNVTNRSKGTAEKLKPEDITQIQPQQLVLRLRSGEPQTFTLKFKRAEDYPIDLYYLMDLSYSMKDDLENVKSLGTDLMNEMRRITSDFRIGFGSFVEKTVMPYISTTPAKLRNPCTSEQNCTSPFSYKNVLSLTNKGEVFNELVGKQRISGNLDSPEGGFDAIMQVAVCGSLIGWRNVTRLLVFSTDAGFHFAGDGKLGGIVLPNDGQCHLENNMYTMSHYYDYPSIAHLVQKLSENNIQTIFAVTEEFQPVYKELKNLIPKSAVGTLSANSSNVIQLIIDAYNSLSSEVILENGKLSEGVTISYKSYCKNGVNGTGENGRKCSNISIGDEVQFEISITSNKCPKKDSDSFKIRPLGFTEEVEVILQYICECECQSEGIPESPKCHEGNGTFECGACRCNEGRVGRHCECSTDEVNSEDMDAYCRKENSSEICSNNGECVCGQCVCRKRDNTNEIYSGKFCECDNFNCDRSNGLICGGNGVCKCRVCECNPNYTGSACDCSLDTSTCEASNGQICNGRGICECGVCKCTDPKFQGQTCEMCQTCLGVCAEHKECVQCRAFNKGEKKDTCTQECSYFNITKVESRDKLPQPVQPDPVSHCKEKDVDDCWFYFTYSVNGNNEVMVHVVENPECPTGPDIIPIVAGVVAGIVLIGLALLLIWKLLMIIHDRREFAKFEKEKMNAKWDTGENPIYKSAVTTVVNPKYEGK
Integrin beta-1 (Homo sapiens) + Integrin alpha-4 (Homo sapiens), sequence (P13612 whole entry, looked up): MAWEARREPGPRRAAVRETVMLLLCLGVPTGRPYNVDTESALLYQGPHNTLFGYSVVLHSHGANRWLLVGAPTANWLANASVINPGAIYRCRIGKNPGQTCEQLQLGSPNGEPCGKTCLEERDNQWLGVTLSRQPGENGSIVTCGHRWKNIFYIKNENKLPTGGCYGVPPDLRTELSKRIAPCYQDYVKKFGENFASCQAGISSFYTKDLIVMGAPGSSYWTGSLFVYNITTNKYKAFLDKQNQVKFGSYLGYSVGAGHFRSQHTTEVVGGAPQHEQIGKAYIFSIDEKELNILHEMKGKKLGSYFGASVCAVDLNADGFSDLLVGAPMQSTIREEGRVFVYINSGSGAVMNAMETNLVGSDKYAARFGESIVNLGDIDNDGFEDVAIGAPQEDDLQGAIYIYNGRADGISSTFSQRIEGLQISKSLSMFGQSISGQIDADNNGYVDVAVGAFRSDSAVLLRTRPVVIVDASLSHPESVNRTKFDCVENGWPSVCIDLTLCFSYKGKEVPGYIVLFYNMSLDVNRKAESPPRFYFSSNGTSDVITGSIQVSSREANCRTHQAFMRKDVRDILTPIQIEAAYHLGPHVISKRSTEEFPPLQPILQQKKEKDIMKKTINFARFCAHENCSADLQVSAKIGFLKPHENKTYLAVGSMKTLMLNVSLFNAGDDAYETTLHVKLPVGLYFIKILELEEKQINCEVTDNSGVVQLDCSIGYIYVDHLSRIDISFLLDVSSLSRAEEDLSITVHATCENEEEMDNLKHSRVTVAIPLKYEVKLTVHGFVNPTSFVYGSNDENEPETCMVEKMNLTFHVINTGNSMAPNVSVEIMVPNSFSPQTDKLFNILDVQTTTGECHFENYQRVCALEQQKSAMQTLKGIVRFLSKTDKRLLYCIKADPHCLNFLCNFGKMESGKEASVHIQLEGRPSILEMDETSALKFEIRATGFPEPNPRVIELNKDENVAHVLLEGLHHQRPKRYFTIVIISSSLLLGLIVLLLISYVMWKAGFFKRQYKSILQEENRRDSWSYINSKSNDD

The nature of test [8]: superoxide lowering in aged yeast cells, pilot screen, validation compound set (AID 2706;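 active = superoxide response below 65% of plate, a cut near 3 SD across the whole screen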;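 note: yeast exposed to compound for one week at 30 degrees C before staining; 100% = mean of all compound wells on the same plate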). As to conditions: S. cerevisiae aging, superoxide DHE fluorescence; at 10 µM; stronger effect = lower value.
Test [9] deals with Beta-adrenergic receptor kinase 1 (Homo sapiens) (UniProt P25098). Nature of the test: GRK2 binders displacing RNA aptamer, biochemical, validation, human GRK2, bead flow cytometry (AID 488806;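 active = aptamer binding inhibition above 30%, about 3 SD of noise from non-fluorescent compounds; inactive = inhibition at or below 30%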). As to conditions: bead-bound GRK2, FAM-aptamer displacement, at 10 µM, stronger effect = higher value.
Beta-adrenergic receptor kinase 1 (Homo sapiens), sequence (P25098 whole entry, looked up): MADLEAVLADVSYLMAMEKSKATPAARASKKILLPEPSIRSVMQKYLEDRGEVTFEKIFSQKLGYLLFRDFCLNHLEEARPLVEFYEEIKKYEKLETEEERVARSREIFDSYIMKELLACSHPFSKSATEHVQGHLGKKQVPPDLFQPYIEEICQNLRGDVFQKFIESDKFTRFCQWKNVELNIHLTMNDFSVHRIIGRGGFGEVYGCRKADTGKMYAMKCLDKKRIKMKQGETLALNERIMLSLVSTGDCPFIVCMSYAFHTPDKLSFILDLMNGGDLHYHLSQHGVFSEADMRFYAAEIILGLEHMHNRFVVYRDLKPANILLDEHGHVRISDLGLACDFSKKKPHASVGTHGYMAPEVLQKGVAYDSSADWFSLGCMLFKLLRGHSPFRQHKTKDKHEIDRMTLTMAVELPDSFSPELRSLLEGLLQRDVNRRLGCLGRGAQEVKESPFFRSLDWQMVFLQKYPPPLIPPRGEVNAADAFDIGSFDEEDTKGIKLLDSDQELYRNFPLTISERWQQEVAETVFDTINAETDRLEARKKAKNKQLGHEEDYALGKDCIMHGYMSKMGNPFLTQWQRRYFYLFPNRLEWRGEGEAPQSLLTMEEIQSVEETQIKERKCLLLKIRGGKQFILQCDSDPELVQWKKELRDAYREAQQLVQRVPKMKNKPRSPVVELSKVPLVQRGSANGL
The target of test [10] is Beta-2 adrenergic receptor (Homo sapiens) (UniProt P07550). Nature of the test: beta2AR agonists driving receptor internalization, pilot screen, cell-based, FAP fluorogen, flow cytometry, validation set (AID 504459;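 active = percent response above 42, roughly 3 SD of non-fluorescent test compounds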;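 note: agonist-driven loss of surface beta2AR via internalization measured by FAP dye flow cytometry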). As to conditions: Am2.2-beta2AR cells, FAP surface receptor flow cytometry; at 10 µM; stronger effect = higher value.
Beta-2 adrenergic receptor (Homo sapiens), sequence (P07550 whole entry, looked up): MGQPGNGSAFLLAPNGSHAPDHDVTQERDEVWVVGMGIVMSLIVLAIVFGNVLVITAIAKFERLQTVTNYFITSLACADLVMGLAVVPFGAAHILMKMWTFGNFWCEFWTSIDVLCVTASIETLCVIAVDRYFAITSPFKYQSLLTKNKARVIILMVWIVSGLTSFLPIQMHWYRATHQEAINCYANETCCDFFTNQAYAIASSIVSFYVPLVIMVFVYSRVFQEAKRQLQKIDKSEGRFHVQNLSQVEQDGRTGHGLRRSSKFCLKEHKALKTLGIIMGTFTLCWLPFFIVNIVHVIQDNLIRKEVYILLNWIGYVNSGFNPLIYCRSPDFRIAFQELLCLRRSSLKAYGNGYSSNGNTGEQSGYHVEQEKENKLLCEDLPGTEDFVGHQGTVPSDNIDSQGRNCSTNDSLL
Test [11] addresses AP-2 complex subunit beta (Homo sapiens) (UniProt P63010). Nature of the test: inhibitors of arrestin peptide binding to AP2, pilot screen, biochemical, validation set, GST-AP2 beads, flow cytometry (AID 504541;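 active = inhibition above 54%, about 3 SD of non-fluorescent compounds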;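 note: AP2 carries R879A mutation and is captured from E. coli lysate; bead-bound FITC arrestin peptide fluorescence measuring arrestin peptide binding to AP2; 0% = DMSO wells and 100% = excess unlabeled arrestin peptide control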). As to conditions: FITC arrestin peptide, at 10 µM, stronger effect = higher value, AP2 beta2 appendage fragment, R879A mutant.
The nature of test [12]: yeast V-ATPase proton transport modulators, S. cerevisiae, pHLuorin, HTS validation (AID 504600; in the data active = response above about 15%;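 note: plate controls were DMSO for no effect and reference compound for full effect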). As to conditions: S. cerevisiae pHLuorin cytosolic pH, at 10 µM, stronger effect = higher value.
Test [13] has as its system anti-desmoglein-3 scFv antibody binding to human DSG3. Nature of the test: inhibitors of anti-DSG3 scFv binding to DSG3, pilot screen, biochemical, validation compound set, bead-based, flow cytometry (AID 588368).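 Note: signal is the median channel fluorescence of bead-bound GFP antibody.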 The settings on record: Protein G beads, DSG3-Fc, scFv-GFP binding, at 10 µM, stronger effect = lower value.
The nature of test [14]: inhibitors of fungal efflux pumps CDR1, CDR2, MDR1, pilot screen, validation compound set, multiplex, phenotypic (AID 588506;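 active = efflux inhibition above 0.42, the validation set average plus 4 SD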;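 note: Nile Red retained in cells so higher fluorescence means more efflux inhibition; 0 = negative control wells and 1 = enniatin B 25 µM full block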). As to conditions: S. cerevisiae pump-expressing triplex, Nile Red efflux flow cytometry; at 10 µM; stronger effect = higher value; the pumps come from Candida albicans.
The target of test [15] is ATP-binding cassette sub-family B member 6 (Homo sapiens) (UniProt Q9NP58). Nature of the test: ABCB6 transporter inhibitors, pilot screen, K562-ABCB6 cells, flow cytometry, validation set (AID 588550;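 active = inhibition above the screen-wide mean plus 3 SD, about 51%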;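 note: 0% = DMSO wells and 100% = benzethonium chloride 70 µM positive control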). As to conditions: K562-ABCB6 porphyrin accumulation, 1 h, at 10 µM, stronger effect = higher value.
ATP-binding cassette sub-family B member 6 (Homo sapiens), sequence (Q9NP58 whole entry, looked up): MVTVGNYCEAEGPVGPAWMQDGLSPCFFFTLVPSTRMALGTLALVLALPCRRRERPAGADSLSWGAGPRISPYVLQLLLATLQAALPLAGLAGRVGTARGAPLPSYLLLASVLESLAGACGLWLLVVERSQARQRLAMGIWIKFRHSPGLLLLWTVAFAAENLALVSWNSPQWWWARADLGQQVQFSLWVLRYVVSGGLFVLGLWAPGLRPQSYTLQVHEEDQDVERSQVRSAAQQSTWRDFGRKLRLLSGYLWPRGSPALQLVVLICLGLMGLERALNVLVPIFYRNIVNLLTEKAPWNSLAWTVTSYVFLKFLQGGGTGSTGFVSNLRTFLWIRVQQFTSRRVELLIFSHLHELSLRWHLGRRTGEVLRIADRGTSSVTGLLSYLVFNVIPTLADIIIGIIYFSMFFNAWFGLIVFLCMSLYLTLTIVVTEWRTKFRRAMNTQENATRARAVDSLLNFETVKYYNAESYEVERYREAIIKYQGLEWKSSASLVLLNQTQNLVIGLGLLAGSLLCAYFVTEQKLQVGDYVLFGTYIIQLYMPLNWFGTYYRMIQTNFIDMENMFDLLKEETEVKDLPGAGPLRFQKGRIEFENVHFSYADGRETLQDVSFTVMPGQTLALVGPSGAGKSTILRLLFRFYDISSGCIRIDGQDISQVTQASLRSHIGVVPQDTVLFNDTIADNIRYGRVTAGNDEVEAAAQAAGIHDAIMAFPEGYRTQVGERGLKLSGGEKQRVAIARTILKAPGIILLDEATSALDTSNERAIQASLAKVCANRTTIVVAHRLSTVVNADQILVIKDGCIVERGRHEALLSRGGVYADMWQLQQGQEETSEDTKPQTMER
Test [16] in a line: promoters of myeloid differentiation in arrested cells, primary screen, cell-based, GFP/MAC1 double positive, flow cytometry, validation set (AID 588685;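 active = differentiation response of at least 50%, scaled between solvent and reference control, from cells with both markers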;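 note: compound exposure lasts four days before antibody staining and flow analysis; 0% = DMSO wells and 100% = 5 µM fulvestrant positive control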). The settings on record: ER-HoxA9 marrow cells, stronger effect = higher value, normalized: vehicle 0, fulvestrant 100.

Broadly, the inhibition is the change of the read-out against control, counted positive when it falls.

AP-2 complex subunit beta (Homo sapiens), sequence (P63010 whole entry, looked up, the tested form may be a part, one chain of several): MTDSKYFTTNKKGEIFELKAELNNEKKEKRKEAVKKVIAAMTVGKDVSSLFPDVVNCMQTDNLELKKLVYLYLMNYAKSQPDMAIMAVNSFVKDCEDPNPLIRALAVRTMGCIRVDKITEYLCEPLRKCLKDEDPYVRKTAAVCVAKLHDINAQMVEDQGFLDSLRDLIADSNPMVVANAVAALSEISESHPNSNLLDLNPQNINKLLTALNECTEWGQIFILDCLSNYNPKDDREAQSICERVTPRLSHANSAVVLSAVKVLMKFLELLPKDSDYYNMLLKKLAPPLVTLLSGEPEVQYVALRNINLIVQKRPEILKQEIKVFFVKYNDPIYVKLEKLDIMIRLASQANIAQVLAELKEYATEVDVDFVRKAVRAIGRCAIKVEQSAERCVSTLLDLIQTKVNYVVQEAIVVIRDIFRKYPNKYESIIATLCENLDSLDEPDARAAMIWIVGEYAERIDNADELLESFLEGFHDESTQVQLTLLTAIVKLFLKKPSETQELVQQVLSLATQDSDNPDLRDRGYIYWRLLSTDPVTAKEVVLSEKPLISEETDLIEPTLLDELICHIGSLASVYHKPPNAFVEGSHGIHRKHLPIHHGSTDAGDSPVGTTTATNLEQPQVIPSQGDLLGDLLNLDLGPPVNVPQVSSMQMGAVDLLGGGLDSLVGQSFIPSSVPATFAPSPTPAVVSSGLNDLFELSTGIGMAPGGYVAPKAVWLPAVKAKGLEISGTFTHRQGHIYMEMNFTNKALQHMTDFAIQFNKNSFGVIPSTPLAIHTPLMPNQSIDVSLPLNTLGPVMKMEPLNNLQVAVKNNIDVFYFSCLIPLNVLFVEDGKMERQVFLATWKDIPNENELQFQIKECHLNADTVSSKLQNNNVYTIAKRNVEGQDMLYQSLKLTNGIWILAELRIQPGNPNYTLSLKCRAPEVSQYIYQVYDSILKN

In the case of `COc1ccccc1/C=C/C(=O)c1c2c(c(C)[nH]c1=O)CCCC2`, the percent of DMSO control GFP in [1] is 97.8% (inactive). Moreover, the GFP response vs DMSO in test [2] was 96.6% (inactive); in test [4], 104% (inactive). Also, in test [3], the percent response of DMSO control is 96.4% (inactive). In addition, the GFP response, % of DMSO in test [5] was 114% (inactive). Besides, in test [6], the double positive events worked out at 65.9%. The vesicle binding response in [6] was 192% (inactive). The inhibition in test [7] is 17.6% (inactive); in test [11], 1.34% (inactive); in test [15], 4% (inactive). Moreover, the superoxide response (% of plate) in [8] is 107% (inactive). Moreover, the aptamer binding inhibition in test [9] was 8% (inactive). Besides, the values for the response in test [10] and in [12] were -4.6% (inactive) and 17.4% (active), respectively. Also, the binding (% of control) in [13] was 106% (inactive). Moreover, in test [14], the efflux inhibition (fraction of control) was -0.13 (inactive). Besides, in [16], the differentiation response was 15.7% (inactive).
As to `Cc1ccc(S(=O)(=O)Oc2ccccc2/C=N/N=C(N)N)cc1`, the percent of DMSO control GFP in test [1] was 102% (inactive). For the same compound, the GFP response vs DMSO in [2] is 103% (inactive); in [4], 93.7% (inactive). The percent response of DMSO control in test [3] is 104% (inactive). In addition, the GFP response, % of DMSO in [5] is 103% (inactive). Moreover, in test [6], the double positive events stood at 68.2%. Besides, the vesicle binding response in test [6] is 172% (inactive). Besides, the inhibition was 12.6% (inactive) in test [7], 6.93% (inactive) in test [11] and 7% (inactive) in [15]. In addition, the superoxide response (% of plate) in [8] is 97.8% (inactive). In addition, the aptamer binding inhibition in [9] is 1% (inactive). In addition, the values for the response in test [10] and in test [12] were 7.63% (inactive) and -0.49% (inactive), respectively. Further, in [13], the binding (% of control) is 103% (inactive). In test [14], the efflux inhibition (fraction of control) is 0.01 (inactive). For the same compound, the differentiation response in [16] is -2.64% (inactive).
Consider `CN1[C@@H]2CC(OC(=O)[C@H](CO)c3ccccc3)C[C@H]1[C@@H]1O[C@@H]12` (stereo not given in full), for which, in test [1], the percent of DMSO control GFP was 107% (inactive) and 99.1% (inactive). The GFP response vs DMSO in [2] is 101% (inactive) and 115% (inactive); in test [4] it was 109% (inactive) and 117% (inactive). Also, the percent response of DMSO control in test [3] was 109% (inactive) and 93.9% (inactive). Further, the GFP response, % of DMSO in [5] was 114% (inactive) and 103% (inactive). In addition, the double positive events in [6] is 62.9% and 62.1%. Also, in test [6], the vesicle binding response was 177% (inactive) and 215% (inactive). Besides, the inhibition in test [7] was 0.25% (inactive) and 6.4% (inactive); in [11], 14.7% (inactive) and 37.8% (inactive); in test [15] it was -10% (inactive) and 4% (inactive). The superoxide response (% of plate) in [8] is 99.8% (inactive) and 101% (inactive). Besides, in [9], the aptamer binding inhibition was -1% (inactive) and 3% (inactive). The response in test [10] is -2.34% (inactive) and -12.4% (inactive); in test [12], -8.23% (inactive) and -3.95% (inactive). The binding (% of control) in test [13] was 101% (inactive) and 98.7% (inactive). Besides, the efflux inhibition (fraction of control) in test [14] is -0.26 (inactive) and -0.1 (inactive). In test [16], the differentiation response is -3.11% (inactive) and -2.4% (inactive).
With `CC(=O)Nc1nnc(S(N)(=O)=O)s1`, the percent of DMSO control GFP in [1] was 102% (inactive). Further, the GFP response vs DMSO in [2] was 95.1% (inactive); in test [4] it was 88.1% (inactive). Also, the percent response of DMSO control in test [3] was 116% (inactive). Moreover, in test [5], the GFP response, % of DMSO was 102% (inactive). In [6], this compound gave a double positive events of 62.4%. Further, in [6], the vesicle binding response was 1080% (inactive). Further, the inhibition in test [7] was 17.2% (inactive); in test [11], -5.06% (inactive); in test [15], 16% (inactive). The superoxide response (% of plate) in test [8] is 111% (inactive). In addition, the aptamer binding inhibition in [9] is 5% (inactive). Also, the figures for the response in test [10] and in test [12] were -4.02% (inactive) and 0.12% (inactive), respectively. In addition, the binding (% of control) in test [13] was 102% (inactive). Also, the efflux inhibition (fraction of control) in test [14] was 0.05 (inactive). Besides, in [16], the differentiation response is 6.11% (inactive).
As for `Cc1cccc(-c2ncc(CN3CCN(CC(C)C)C(CCO)C3)cn2)c1` (stereo not given), the percent of DMSO control GFP in test [1] was 104% (inactive). Further, the GFP response vs DMSO in test [2] was 100% (inactive); in test [4], 76.2% (inactive). In addition, in [3], the percent response of DMSO control was 108% (inactive). For the same compound, the GFP response, % of DMSO in [5] was 99.2% (inactive). Also, the double positive events in test [6] worked out at 65.5%. Besides, in test [6], the vesicle binding response was 344% (inactive). For the same compound, the inhibition in test [7] is -3.57% (inactive); in test [11] it was -1.77% (inactive); in test [15] it was 15% (inactive). For the same compound, the superoxide response (% of plate) in [8] was 97.3% (inactive). For the same compound, in [9], the aptamer binding inhibition is 2% (inactive). Besides, the results for the response in test [10] and in test [12] were -5.5% (inactive) and 3.08% (inactive), respectively. In addition, the binding (% of control) in test [13] is 101% (inactive). The efflux inhibition (fraction of control) in test [14] was 0.02 (inactive). In test [16], the differentiation response is 4.15% (inactive).
